Screens: PubChem, National Center for Advancing Translational Sciences (NCATS)
Vaccinia mCherry = qHTS for Stage-Specific Inhibitors of Vaccinia Orthopoxvirus: mCherry Reporter Primary qHTS; Potency, µM (titrated, usually from 36.5 µM), for inactives: at the highest dose activity change, negative = inhibition, usual class: inhibitors; actives 0.63% (n = 310,000); AID 720579, 2013; Vaccinia virus mCherry reporter infection, fluorescence; calls by dose curve; tested in A549 cells; further: potency means the concentration at half of the fitted maximal effect; nearly all actives have a fitted effect of over 35% in size
HCMV inh = qHTS Assay for inhibitors of the human cytomegalovirus (HCMV) | HFF cells, HCMV-luciferase reporter, 72 h; hits give low values | activity change, negative = inhibition, % at 57.5 µM | actives 4.5% (n = 410,000) | AID 1259415, 2018; in the data active means activity change below about -60%; inconclusive means no clear call, values can overlap the other calls; inactive means above about -39%
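Inhibition of viral replication was scored as loss of reporter luminescence in HFFs infected with HCMV-luciferase (MOI 1 PFU/cell) for 72 h; compounds tested at 2 doses, normalized to buffer and Salinomycin controls.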
Vaccinia Venus = qHTS for Stage-Specific Inhibitors of Vaccinia Orthopoxvirus: Venus Reporter Primary qHTS; Vaccinia virus Venus reporter expression, fluorescence; Potency, µM (doses to about 36.5 µM), inactives show at the top dose activity change, negative = inhibition, usual class: inhibitors; actives 0.46% (n = 330,000); AID 720580, 2013; calls by dose curve; tested in A549 cells; further: potency means the concentration at half of the fitted maximal effect; nearly all actives have a fitted effect of over 30% in size
LmPK inh = qHTS Assay for Inhibitors of Leishmania Mexicana Pyruvate Kinase (LmPK); purified LmPK, Kinase-Glo ATP luminescence, 1 h; Q27686; Potency, µM (highest dose often 57.5 µM), inactives show at the highest dose activity change, negative = inhibition, most hits filed as inhibitors; actives 0.37% (n = 290,000); further: potency means the concentration at half of the fitted maximal effect
Target sequence (Q27686 whole entry, looked up): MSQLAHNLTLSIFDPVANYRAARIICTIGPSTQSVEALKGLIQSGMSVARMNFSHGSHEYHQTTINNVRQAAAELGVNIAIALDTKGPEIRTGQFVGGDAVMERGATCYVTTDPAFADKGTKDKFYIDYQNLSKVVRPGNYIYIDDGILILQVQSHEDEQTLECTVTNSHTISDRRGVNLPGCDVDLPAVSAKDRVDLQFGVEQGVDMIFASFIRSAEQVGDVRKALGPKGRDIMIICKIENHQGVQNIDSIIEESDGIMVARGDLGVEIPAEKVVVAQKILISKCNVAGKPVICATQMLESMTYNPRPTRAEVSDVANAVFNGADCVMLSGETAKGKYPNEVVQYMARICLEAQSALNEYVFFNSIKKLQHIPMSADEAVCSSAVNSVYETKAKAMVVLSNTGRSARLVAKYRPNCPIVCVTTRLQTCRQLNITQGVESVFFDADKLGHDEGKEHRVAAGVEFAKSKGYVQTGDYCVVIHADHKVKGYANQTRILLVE
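0.1 nM LmPK, 0.5 mM PEP, 0.1 mM ADP; 50 mM imidazole pH 7.2, 7 mM MgCl2, 50 mM KCl; 1 h RT. Kinase-Glo luminescence readout, normalized to no-enzyme (full inhibition) and uninhibited wells.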
Tb PYK inh = qHTS of Trypanosoma Brucei Inhibitors; pyruvate kinase (Trypanosoma brucei), Q57TT1; actives 0.12% (n = 410,000); TbPYK enzyme, Kinase-Glo Plus ATP luminescence, 45 min; Potency, µM (series often up to 76.8 µM), for the others: top-dose activity, negative = inhibition, most hits filed as inhibitors; further: potency means the concentration at half of the fitted maximal effect; nearly all actives have a fitted effect of over 50% in size
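Enzyme and substrate buffer are dispensed first and compound is pin-transferred. ADP at 130 uM final then starts the reaction, which runs 45 min at room temperature. Detection reagent is added for 10 min before luminescence is imaged.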
An asterisk follows results filed as active; i = inactive; ? = inconclusive; nt = no result shown; [ ] = remark or other dose. This is a sample that favours compounds with a hit; in the whole collection about 5% have one here. Unless noted, the call rests on the fitted dose curve; in most records, active means well fitted curve in the direction sought with a large enough effect; inconclusive means small, poorly fitted or top-dose-only effect, or another doubt; inactive means no such curve, though single readings can be large; an effect the other way counts as inactive or inconclusive. On the % scale 0 is the no-effect control and ±100 the full control effect.

SMILES	Vaccinia mCherry	HCMV inh	Vaccinia Venus	LmPK inh	Tb PYK inh
CN(Cc1ccccc1)C(=O)c1ccc(NC(=O)Cc2ccc(NC(=O)C3CCCN(C(=O)CCc4ccccc4)C3)cc2)cc1 (stereo not given)	10µM*	-67.0*	?	nt	-3.2%
CCCN1C(C)C(C(=O)OCC)=CN(Cc2ccc(Br)cc2)S1(=O)=O (stereo not given)	-7.0%	-36.2	-19.2%	nt	-5.2%
O=[N+]([O-])c1ccc(NC(=S)NCCc2ccc(Cl)cc2)cc1	?	-106.8*	11.2µM*	-1.1%	-6.3%
CCS(=O)(=O)c1ccc2oc(SCC(=O)NCCC3=CCCCC3)nc2c1	nt	-102.8*	-16.4%	1.0%	-7.2%
CCOC(=O)c1ccc(S(=O)(=O)Nc2ccccc2-c2nnn(CC)n2)cc1	-14.0%	-18.6	-11.9%	-1.8%	1.7%
CC(=O)Nc1ccc(S(=O)(=O)N(C)CC(=O)OCC(=O)N(CC(C)C)C2CCS(=O)(=O)C2)cc1 (stereo not given)	-9.9%	-13.1	2.3%	nt	1.0%
O=C1Nc2ccccc2SC1c1ccccc1 (stereo not given)	nt	8.4	nt	3.2%	-1.2%
Cn1nnnc1Sc1ncnc2scc(-c3ccc(F)cc3)c12	10µM*	-76.4*	?	-0.4%	1.0%
COc1ccc(OCCSc2nc3ccccc3n2CC(=O)O)cc1	i	-14.7	-2.0%	-7.2%	-15.5%
O=C(Nc1ccccc1)C1CCCN1C(=O)Nc1ccccc1[N+](=O)[O-] (stereo not given)	nt	-61.5*	nt	-2.7%	0.7%
CC(C)C[C@@H](CN1CCCC1CN1C(=S)NC[C@@H]1Cc1ccc(O)cc1)N1C[C@H](Cc2ccc(O)cc2)N(CC2CCCCCC2)C1=S (stereo not given in full)	6.31µM*	-90.5*	11.2µM*	nt	0.4%
COc1ccc(N=C2NC(=O)CS2)c([N+](=O)[O-])c1	nt	30.0	nt	-0.6%	4.0%
COc1ccc(NC2CCCN(C(=O)Cn3ccc(C)n3)C2)cc1OC (stereo not given)	i	24.9	-5.1%	-3.9%	7.3%
CCN1C(=O)c2ccccc2Sc2ccc(NC(=O)N3CCN(c4cc(C)ccc4C)CC3)cc21	-27.3%	-61.0*	-22.2%	nt	0.0%
Brc1ccc(CSc2nnc(-c3cccnc3)o2)cc1	-7.2%	-68.3*	-12.9%	6.6%	2.6%
Cc1nonc1NC(=O)CSc1nnc(N)s1	-19.6%	-18.4	1.4%	-1.5%	-5.2%
O=C(CCCN1C(=O)/C(=C/c2ccc(F)cc2)SC1=S)NCCCn1ccnc1	33.2%	-67.3*	232.0%	-0.9%	0.3%
CCOC(=O)C1=C(C)NC(SCC(N)=O)=C(C#N)C1c1ccccc1 (stereo not given)	-5.0%	32.9	-10.7%	1.9%	-16.3%
CN(Cc1ccccc1)c1ccc(/C=C/c2nc3ccccc3s2)cc1	-13.2%	nt	-11.4%	nt	nt
CN(C)C(=O)c1cnc(Cc2c[nH]c3ccccc23)c(I)c1	nt	23.3	nt	nt	nt
CCCN1C(=O)/C(=C/c2ccc(N3CCOCC3)cc2)NC1=S	nt	-4.9	nt	10.2%	-16.4%
Cc1ccc(NC(=O)c2c(NC(=O)c3ccccc3)sc3c2CCC3)cc1	-4.0%	22.7	0.0%	nt	-3.3%
COc1cc2c(c(OC)c1OC)CCc1cnoc1-2	-23.4%	-13.2	-8.7%	4.7%	-0.6%
Cc1ccc(S(=O)(=O)N2CCN(C(=O)c3cc4c(s3)CCC(C)C4)CC2)cc1 (stereo not given)	-9.3%	-16.0	-11.9%	nt	2.9%
COc1ccc(S(=O)(=O)NC(=O)C2(C)CCN2C(=O)c2ccc(C(F)(F)F)nc2C)cc1 (stereo not given)	48.9%	9.9	-2.6%	nt	0.0%
SMILES	Vaccinia mCherry	HCMV inh	Vaccinia Venus	LmPK inh	Tb PYK inh
COCc1ccc(C(=O)Nc2cccc(S(=O)(=O)N(C)c3ccccc3)c2)cc1	i	-95.8*	-10.6%	nt	0.6%
COc1ccc(-n2c(CN3CCC(C(N)=O)CC3)nc3ccc([N+](=O)[O-])cc3c2=O)c(OC)c1	nt	-26.2	nt	2.4%	-0.2%
Fc1ccccc1Nc1nc(N2CCOCC2)nc(N2CCOCC2)n1	nt	19.4	nt	-0.7%	-3.8%
CCOC(=O)CS(=O)(=O)c1nc(-c2ccccc2)cc(C(F)(F)F)n1	nt	-102.6*	10µM*	-5.1%	-0.4%
O=C(Nc1ccc(Cl)cc1)Nc1nnc(CSCc2ccccc2)s1	i	-70.2*	-12.5%	2.1%	-1.3%
CN(C)c1ccc(/C=C/c2nc3ccccc3s2)cc1	-21.1%	-92.2*	-18.8%	-19.2%	-12.1%
CNC(=O)/C(C#N)=C/c1cn(CC(=O)NCc2ccco2)c2ccccc12	i	-4.8	-5.8%	2.7%	-6.3%
COc1ccc([N+](=O)[O-])cc1NCc1cccc([N+](=O)[O-])c1	?	-3.3	10µM*	4.6%	1.0%
COc1ccc(-n2cnnc2SCC(=O)Nc2cc(C(C)(C)C)nn2-c2ccccc2)cc1	nt	-96.5*	-11.9%	2.3%	-10.1%
C[C@@H](C(=O)Nc1ccc2c(c1)OCO2)n1c(=O)[nH]c2ccccc2c1=O	-24.9%	51.8	-17.2%	3.7%	1.2%
N#Cc1ccc(C(c2nnnn2C2CCCC2)N2CCC(Cc3ccccc3)CC2)cc1 (stereo not given)	nt	-90.5*	nt	0.4%	-4.7%
CCOc1ccc(NC(=O)c2cc(S(=O)(=O)NC3CCCC3)ccc2F)cc1	-1.8%	-60.5*	-21.5%	nt	4.8%
Cc1ccc(-c2cc(C(F)F)n3ncc(C(=O)Nc4c(C)nn(Cc5c(Cl)cccc5Cl)c4C)c3n2)cc1	i	-76.6*	-14.2%	1.6%	-2.2%
CCOc1ccc(CNC(=O)C(C)n2nc(C)c3c(C)n(-c4ccccc4)nc3c2=O)cc1 (stereo not given)	nt	?	nt	-6.8%	6.0%
Cc1ccc(C)c(OC(=O)CSc2nnc(-c3ccc4c(c3)OCO4)o2)c1	-10.0%	-0.9	-13.2%	nt	-1.0%
COC(=O)c1c[nH]c2c1-c1cc(C(=O)OCc3ccccc3)n(S(=O)(=O)c3ccc(C)cc3)c1C(=O)C2=O	?	111.9	2.24µM*	nt	-2.8%
Cc1cc(C(=O)N/N=C/c2ccc(C)o2)c2ccccc2n1	?	-63.0*	-24.4%	-3.7%	6.9%
Cc1ccccc1C(=O)N1CCCCC1CCN1CCCCC1 (stereo not given)	-6.4%	-20.4	1.3%	nt	0.0%
COC(=O)CN1C(=O)[C@@H]2[C@H](C1=O)[C@@H]1CC(C(=O)OC)=C[C@@H](C(=O)OC)[C@@H]3C1=C(C(=O)[C@@]3(C)NC(=O)c1ccccc1)[C@@H]2C	i	-65.6*	-15.3%	nt	4.4%
CC(Oc1ccccc1)C(=O)Nc1ccc(C(N)=O)cc1 (stereo not given)	nt	7.6	nt	-2.3%	-6.5%
COCCNC(=O)c1cc(OC)c(OC)cc1[N+](=O)[O-]	nt	-39.4	nt	-2.4%	-4.6%
c1ccc(CCn2nnnc2C(c2cccnc2)N2CCN(c3ccccc3)CC2)cc1 (stereo not given)	-15.4%	-64.2*	-8.5%	7.9%	9.1%
N=c1c2ccccc2nnn1-c1cccc(C(F)(F)F)c1	-3.4%	-60.6*	-8.2%	2.3%	5.5%
O=C(Nc1ccc(Br)c(Cl)c1)C1CC1	nt	-62.2*	nt	-3.6%	-3.0%
Cc1ccc(Cn2cc(CN(C)C3CN(Cc4cn(Cc5ccc(C)cc5)nn4)S(=O)(=O)C3)nn2)cc1 (stereo not given)	-8.2%	-24.8	-11.1%	nt	-1.3%
O=C1C=Cc2cccc3ccc(O)c1c23	-24.7%	-67.9*	-4.7%	nt	-0.7%
